The list is not random: actives were taken first. Their share in the collection is about 5.4%.
HPGD block = HPGD (human) dehydrogenase inhibition. Potency, µM, hits mostly inhibitors. P15428. AID 894. purified HPGD, NADH fluorescence kinetic, PGE2 substrate. actives 4.3% (n = 150,000); active means well fitted inhibition curve with a large enough effect, not every such curve was filed as active; inconclusive means small, poorly fitted or top-dose-only effect, or another doubt; inactive means no such curve, though single readings can be large or run the other way
Target sequence (P15428 whole entry, looked up): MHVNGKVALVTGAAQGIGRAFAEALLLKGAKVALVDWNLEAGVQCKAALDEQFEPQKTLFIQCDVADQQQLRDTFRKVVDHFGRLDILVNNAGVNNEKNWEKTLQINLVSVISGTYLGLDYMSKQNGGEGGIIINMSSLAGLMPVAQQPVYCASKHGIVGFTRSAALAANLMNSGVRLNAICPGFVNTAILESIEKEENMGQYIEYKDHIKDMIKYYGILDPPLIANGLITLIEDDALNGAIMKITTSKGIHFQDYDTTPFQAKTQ
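20 nM HPGD preincubated 15 min at room temperature with compound in 50 mM Tris-HCl pH 8, 0.01% Tween 20. Started with 1 mM NAD+ and 30 uM prostaglandin E2; NADH fluorescence (360/450 nm) read 5 times over 30-s intervals, last minus first.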
IMPase cell inh = membrane-permeable compound that blocks inositol monophosphatase; CHO-M1 cells, IP1 accumulation, HTRF TR-FRET ratio; inhibition (IP1 accumulation), % at 46.1 µM; 120,000 tested, under 10 active; AID 901; active means well fitted curve in the direction sought with a large enough effect in the signal ratio, not every such curve was filed as active; inconclusive means small, poorly fitted or top-dose-only effect, or a change in a side signal; inactive means no such curve, though single readings can be large or run the other way; the % refers to the signal ratio;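 further: cells stimulated with carbachol in lithium chloride buffer; higher means more IMPase inhibition seen as more IP1 and lower FRET ratio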
Target sequence (P97697 whole entry, looked up): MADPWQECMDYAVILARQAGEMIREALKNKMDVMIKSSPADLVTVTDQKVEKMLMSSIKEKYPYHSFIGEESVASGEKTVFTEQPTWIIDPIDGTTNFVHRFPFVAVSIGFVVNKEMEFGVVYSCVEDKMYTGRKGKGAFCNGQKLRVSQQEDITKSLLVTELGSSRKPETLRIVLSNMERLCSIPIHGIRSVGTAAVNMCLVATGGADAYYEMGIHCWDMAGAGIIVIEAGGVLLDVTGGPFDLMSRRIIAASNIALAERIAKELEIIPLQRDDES
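CHO-M1 cells (CHO stably expressing M1 receptor), compound up to 46 uM final, stimulated with carbachol (50 uM as added) in buffer with 50mM LiCl, pH 7.4, 30 min at 37C. Cytosolic IP1 read by TR-FRET; AC50 from Hill fits.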
12-hLO inh = 12-hLO (ALOX12) enzyme inhibition | P18054 | purified 12-hLO, xylenol orange hydroperoxide absorbance | Potency, µM (doses to about 57.1 µM), usual class: inhibitors | actives 0.12% (n = 150,000) | AID 1452; further: nearly all actives have a fitted effect of over 55% in size
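Lipoxygenase turnover measured by absorbance at 573 and 405 nm after Fe-XO development. Human 12hLO 150 nM, arachidonate 40 uM, pH 7.0 Hepes buffer with detergent; 15 min compound preincubation, 30 min reaction.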
15-hLO-2 inh = 15-hLO-2 (ALOX15B) enzyme inhibition; O15296; purified 15hLO-2, xylenol orange hydroperoxide absorbance; AID 881; Potency, µM (titrated, usually from 57.1 µM), actives largely listed as inhibitors; actives 0.56% (n = 110,000); further: nearly all actives have a fitted effect of over 60% in size
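Enzyme 50 nM, AA 45 uM, 25 mM Hepes pH 7.5 + 0.01% Triton X-100; cpd preinc 15 min RT, rxn 90 min RT; stop/detect with 200 uM XO + 300 uM Fe(II) in 50 mM H2SO4, 30 min; A573/A405.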
IMPase Li cell = IMPase inhibition in cells with lithium potentiation. CHO-M1 cells, IP1 TR-FRET (IP-One), carbachol + lithium. Potency, µM (titrated, usually from 59.4 µM), usual class: inhibitors. actives 0.35% (n = 210,000). AID 1457;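 further: IP1 builds up when IMPase is blocked and the TR-FRET signal falls; nearly all actives have a fitted effect of over 50% in size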
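Test compounds were applied to CHO-M1 cells previously cultured for 16–30 h at 2000 per well. A small lithium amount accompanied them; after 30 min at 37C, IP1 was quantified by TR-FRET.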
PNC inhibitor = blocks assembly of the perinucleolar compartment; PC3M PTB-GFP, PNC prevalence imaging, 16 h; active compounds read low; actives 3.1% (n = 140,000); activity change (PNC), negative = inhibition, % at 10 µM;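 active means readout at or below -70, meaning at least 70% loss of cells showing the perinucleolar compartment, a nuclear body marking cancer cells; inconclusive means readout between -30 and a set limit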
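Compounds are pinned in duplicate onto adhered PC3M cells stably expressing GFP-tagged PTB and incubated 16 h at 37 C. Cells are then fixed, nuclei stained with Hoechst, and PNC-positive cells counted.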
Hits are given with their value; i = inactive; ? = inconclusive; nt = no result given; [ ] = dose if it differs, or a comment. Unless noted, the call rests on the fitted dose curve; in most records, active means well fitted curve in the direction sought with a large enough effect; inconclusive means small, poorly fitted or top-dose-only effect, or another doubt; inactive means no such curve, though single readings can be large; an effect the other way counts as inactive or inconclusive.

SMILES | HPGD block | IMPase cell inh | 12-hLO inh | 15-hLO-2 inh | IMPase Li cell | PNC inhibitor
Cc1cccc(C(=O)O)c1C[C@H]1NCC[C@H]2c3ccccc3N[C@@H]12 | ? | nt | i[11.4 µM] | i[11.4 µM] | i | nt
COc1cc(/C=N/Nc2ncc(C(F)(F)F)cc2Cl)cc(OC)c1O | 14.1µM | nt | i | nt | i | i
CCOC(=O)COc1cccc2c(=O)n(CC(=O)N3CCc4ccccc43)ccc12 | i | i | i | i | ? | -111
COc1cccc(OCc2nc3ccccc3c(=O)n2N)c1 | i | i | i | i | i | i
O=C(O)c1cccc(Cn2c(Cl)c(/C=N/NC(=O)c3ccccc3Cl)sc2=O)c1 | 28µM | i | i | i | i | i
COCCNc1ncnc2ccc(-c3ccccc3C)cc12 | nt | nt | nt | ? | i | nt
N#Cc1cc2c([nH]c1=S)CCCC2 | 14.1µM | nt | i | nt | i | i
O=C(Nc1nnc(SCC(=O)N2CCCCC2)s1)c1cccs1 | 14µM | i | i | ? | i | i
CC(=O)Nc1nonc1-c1nc2ccccc2n1Cc1ccccc1 | ? | ? | i | i | i | i
COc1ccc(N=C2C(=Nc3ccc(OC)cc3)N(c3ccccc3)C(=S)N2C(=O)c2ccc(Cl)cc2)cc1 | i | i | i | nt | i | -100
[N-]=[N+]=Nc1ccc(C(=O)CSC[C@@H](NC(=O)CC[C@@H](N)C(=O)O)C(=O)NCC(=O)O)cc1 | nt | i | i | i | nt | nt
COc1ccc(NC(=O)CN(Cc2ccccc2)S(=O)(=O)c2ccc(C)cc2)cc1Cl | nt | i | nt | nt | nt | nt
O=C(CCCn1c(=O)[nH]c2cc(Cl)ccc2c1=O)NCC1CCCO1 (centres undefined) | i | i | i | nt | i | -118.9
c1ccc(-n2nnnc2SCCCSc2nc3ccccc3s2)cc1 | 11.2µM | i | i | i | i | i
Nc1ccc(-c2nc3ccc(N)cc3[nH]2)cc1 | nt | nt | nt | nt | i | nt
COc1ccc(C(=O)NC(=S)NCCc2ccccc2)cc1 | nt | nt | nt | nt | i | nt
C[C@H]1O[C@@H](O[C@H]2[C@@H](O)C[C@H](O[C@H]3[C@@H](O)C[C@H](O[C@H]4CC[C@@]5(C)[C@H](CC[C@@H]6[C@@H]5C[C@@H](O)[C@]5(C)[C@@H](C7=CC(=O)OC7)CC[C@]65O)C4)O[C@@H]3C)O[C@@H]2C)C[C@H](O)[C@@H]1O | i | i | i | i | i | -90
O=C(O)c1ccccc1-c1nc2ccccc2n1-c1ccccc1 | i | nt | i | nt | i | -109.0
O=C(Cn1cc(C(=O)C(F)(F)F)c2ccccc21)N1CCCCCC1 | nt | i | nt | nt | nt | nt
CCOC(=O)c1c(NC(=O)CSc2nnc(-c3cccnc3)o2)sc2c1CCC2 | i | i | i | nt | i | -100.0
CCC=O | i | nt | i | i | i | nt
COc1nc(Nc2ccc(OC)c(Cl)c2)nc(OC)n1 | i | i | i | i | i | -81
CCC(C)NC(=O)[C@H](CSCc1ccccc1)N1Cc2ccccc2C1=O (some centres undefined) | i | nt | i | nt | i | -82
O=C(CCn1c(=O)c2ccccc2n(Cc2cccc([N+](=O)[O-])c2)c1=O)N1CCc2ccccc2C1 | 15.8µM | nt | i | nt | i | i
CCOC(=O)c1sc(NC(=O)OC)c(C(=O)OC)c1C | nt | nt | nt | nt | i | nt
SMILES | HPGD block | IMPase cell inh | 12-hLO inh | 15-hLO-2 inh | IMPase Li cell | PNC inhibitor
CC1CCN(c2c(NCc3ccc(C(=O)NCc4ccco4)cc3)c(=O)c2=O)CC1 | 11.2µM | nt | i | nt | i | i
Cc1cccc(NC(=O)c2c(NC(=O)c3ccccc3)sc3c2CCCC3)c1 | nt | i | nt | nt | nt | nt
CCCCCn1c(CN2CCN(CCO)CC2)nc2c1c(=O)n(C)c(=O)n2C | i | i | i | i | i | i
COc1ccc(NC(=O)c2ccc(CNc3c(NC4CCCCC4)c(=O)c3=O)cc2)cc1OC | 18µM | i | i | i | i | i
CC(Sc1ccccn1)C(=O)Nc1ccc(S(N)(=O)=O)cc1 (centres undefined) | i | i | i | i | i | -108
COCc1cc(C)nc(SCC(=O)Oc2ccccc2)c1C#N | nt | nt | nt | nt | i | nt
O=C(O)CC12C[C@H]3C[C@@H](CC(O)(C3)C1)C2 | i | nt | i[11.4 µM] | i[11.4 µM] | i | nt
Cc1cccc(CNc2nc(-c3ccc4c(c3)OCO4)nc3ccccc23)c1 | nt | nt | nt | i | i | nt
Cc1nc2ccc(NC(=O)c3cc([N+](=O)[O-])cc([N+](=O)[O-])c3Cl)cc2s1 | 7.1µM | i | i | nt | i | i
CCOc1ccc(OCC)c(NC(=O)CN(c2ccc(C)cc2)S(=O)(=O)c2c(C)noc2C)c1 | i | i | i | i | i | i
S=c1[nH]ncn2c1cc1oc3ccccc3c12 | nt | nt | nt | nt | 1.12µM | nt
O=C(COC(=O)C1(c2ccccc2F)CCCC1)Nc1ncc(C(F)(F)F)cc1Cl | i | nt | i | nt | i | -109
O=C(O)CC1S/C(=N/N=C/c2ccc(-c3ccc(Cl)c([N+](=O)[O-])c3)o2)NC1=O (centres undefined) | nt | nt | nt | nt | i | nt
Cc1ccc(Nc2ccc(NCc3ccccc3)nn2)cc1C | i | nt | i | nt | i | i
N#CC1=C(N2CCCCC2)c2cc3c(n2C1=O)CCCC3 | 25µM | ? | i | i | i | i
Cc1coc2c1C(=O)C(=O)c1c-2ccc2c1CCCC2(C)C | 16µM | nt | ? | i | i | nt
O[C@H](C[C@@H]1CCCCN1)c1ccc2c(c1)oc1ccccc12 | i | nt | i[11.4 µM] | i[11.4 µM] | i | nt
COc1cc(C/C=C\c2ccccc2)c(OC)cc1O | i | nt | nt | nt | i | nt
O=C(OCc1ccccc1)[C@@H]1COC(c2ccc(Br)cc2)=N1 | i | nt | i[0.00818 µM] | i[0.0915 µM] | i | nt
CCOc1ccccc1N(CC(=O)OC)S(C)(=O)=O | i | i | i | i | i | -106.0
CCCCN1C(=O)N(C)C2NC(=O)NC21 (centres undefined) | i | i | i | i | i | i
O/N=C/c1ccc(OCc2ccccc2)c(Br)c1 | i | nt | i | nt | i | i
COC(=O)COc1ccc(S(=O)(=O)Nc2ccc(C(N)=O)cc2)cc1Cl | i | i | i | i | i | -92.2
Cn1cc(Br)c(C(=O)NC2C3CC4CC(C3)CC2C4)n1 (centres undefined) | 16µM | i | i | nt | i | i
C=C(C#N)C(=O)OCC | i | nt | i | i | i | nt
O=C(O)[C@@H]1[C@@H](C(=O)NCc2ccccn2)[C@@H]2C=C[C@@H]1O2 | i | nt | i[11.4 µM] | i[11.4 µM] | i | nt
COc1ccc(-c2csc(NC(=S)NC(=O)/C=C/c3ccco3)n2)cc1OC | i | nt | i | nt | i | -105.8
Cc1ccc(O)c(-c2cc(C(=O)NCc3ccc4c(c3)OCO4)[nH]n2)c1 | 3.16µM | nt | i | nt | i | i
CC1CCc2c(sc(N)c2C(=O)OC(C)C)C1 (centres undefined) | 28µM | i | i | i | i | i
Cc1ccc(NC(=O)c2ccc(CNc3c(N4CCOCC4)c(=O)c3=O)cc2)cc1 | i | i | i | i | i | ?

Source: PubChem BioAssay
